Data on 15 molecules can be found in PubChem BioAssay (EPA / NIEHS).

Records with an inconclusive call do not appear. Active and inactive are the calls of the source. Rule for the calls: active = hit-call score of the fitted dose curve at least 0.9, where 1 is the maximum; inconclusive = response in the unintended direction; inactive = score below 0.9.

The target of this experiment is human Fibroblast Growth Factor Receptor 1 (FGFR1), FGFR1 (gene 2260) (UniProt P11362). The experiment can be described thus: NVS_ENZ_hFGFR1: NovaScreen (NVS) Enzymatic Assay for human Fibroblast Growth Factor Receptor 1 (FGFR1) (AID 2283159).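 For AC50: hits lower the signal so potencies describe inhibitors of the kinase.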 How it is done: NVS_ENZ_hFGFR1 is a biochemical, single-readout assay that uses extracted gene-proteins in a cell-free assay. Measurements were taken 1 hour after chemical dosing in a 384-well plate.NVS_ENZ_hFGFR1 is one of one assay component(s) measured or calculated from the NVS_ENZ_hFGFR1 assay. It is designed to make measurements of enzyme activity, a form of enzyme reporter, as detected with fluorescence intensity signals by Fluorescence and electrophoretic mobility shift technology.Data from the assay component NVS_ENZ_hFGFR1 was analyzed into 1 assay endpoint. This assay endpoint, NVS_ENZ_hFGFR1, was analyzed in the positive analysis fitting direction relative to DMSO as the negative control and baseline of activity. Using a type of enzyme reporter, loss-of-signal activity can be used to understand changes in the enzymatic activity as they relate to the gene FGFR1. Furthermore, this assay endpoint can be referred to as a primary readout, because this assay has produced multiple assay endpoints where this one serves a enzymatic activity function. To generalize the intended target to other relatable targets, this assay endpoint is annotated to the kinase intended target family, where the subfamily is receptor tyrosine kinase.
human Fibroblast Growth Factor Receptor 1 (FGFR1), FGFR1 (gene 2260), sequence (P11362 whole entry, looked up): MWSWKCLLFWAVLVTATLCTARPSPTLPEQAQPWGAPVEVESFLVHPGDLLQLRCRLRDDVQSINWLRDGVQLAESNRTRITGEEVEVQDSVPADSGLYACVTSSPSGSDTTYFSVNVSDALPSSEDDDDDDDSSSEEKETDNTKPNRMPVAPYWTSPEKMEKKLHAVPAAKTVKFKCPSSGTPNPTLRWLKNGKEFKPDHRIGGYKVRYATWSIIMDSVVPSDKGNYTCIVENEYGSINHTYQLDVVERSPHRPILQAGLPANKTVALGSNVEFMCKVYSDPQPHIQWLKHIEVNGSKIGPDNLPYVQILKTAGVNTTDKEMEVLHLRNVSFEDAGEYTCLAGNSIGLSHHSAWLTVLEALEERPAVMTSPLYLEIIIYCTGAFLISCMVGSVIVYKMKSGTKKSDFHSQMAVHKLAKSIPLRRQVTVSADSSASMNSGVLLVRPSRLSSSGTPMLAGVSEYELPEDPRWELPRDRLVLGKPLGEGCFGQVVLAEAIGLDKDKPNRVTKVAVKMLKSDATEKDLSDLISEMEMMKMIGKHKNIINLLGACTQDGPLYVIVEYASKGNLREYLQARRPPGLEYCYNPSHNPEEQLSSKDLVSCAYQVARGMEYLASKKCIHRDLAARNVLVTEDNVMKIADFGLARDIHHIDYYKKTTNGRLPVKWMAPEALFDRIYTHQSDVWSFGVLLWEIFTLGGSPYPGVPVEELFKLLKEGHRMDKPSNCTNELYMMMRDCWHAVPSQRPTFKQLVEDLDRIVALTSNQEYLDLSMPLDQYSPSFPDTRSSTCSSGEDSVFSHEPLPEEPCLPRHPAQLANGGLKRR
Binding assays used specific radioligands (tritiated, iodinated) with non-radioactive competitive displacement ligands in agonist or antagonist protocols (as indicated) and various reference compounds and inhibitors to titrate specific binding to receptors and transporters. Most enzyme assays (CYPs, kinases, phosphatases, proteases, HDACs) used recombinant protein and specific substrates (fluorescence mostly, some colorimetric and radioactive) and inhibitors, followed by a biochemical separation of substrate and product. All assays for the biochemical HTS were initially run in duplicate at a single concentration (10 uM for CYP450 assays and 25 uM for all others). […] Each assay was run with positive and negative controls, and concurrent controls on every plate. The follow-up (secondary) screen tested active chemical-pairs in concentration series, as well as a few additional assays not tested in the primary screen, some selected negative inactives, and several cases re-run in the concentration series for confirmatory purposes.
Take `Cc1ccccc1CO[C@@H]1C[C@@]2(C(C)C)CC[C@]1(C)O2`: the call was inactive.

Regarding `ClC(Cl)=C(c1ccc(Cl)cc1)c1ccc(Cl)cc1`, the outcome was inactive.

Turning to `Cc1cc2c3c(c1)C(c1ccccc1)=N[C@@H](NC(=O)c1ccncc1)C(=O)N3CC2`, the result was inactive.

Turning to `CC(c1ccc(O)cc1)(c1ccc(O)cc1)c1ccc(O)cc1`, the AC50 (as a rule, the concentration at which the activity in the assay is half-maximal) is 25 µM (active).

`CC1=C2C[C@H]3[C@@H](CC=C4C[C@@H](O)CC[C@@]43C)[C@@H]2CC[C@]12O[C@@H]1C[C@H](C)CN[C@H]1[C@H]2C`: the AC50 is 21.1 µM (active). For `Clc1ccc(C(c2ccccc2Cl)C(Cl)(Cl)Cl)cc1` (stereo not given), the molecule was classed as inactive.

On to `C=CC(=O)NCNC(=O)C=C`, for which the molecule was called inactive. As to `O=S(=O)(O)C(F)(F)C(F)(F)C(F)(F)C(F)(F)C(F)(F)C(F)(F)F`, the outcome was inactive.

Consider `Cc1cccc([N+](=O)[O-])c1`, for which the molecule was called inactive. On the same count and under the same terms, with `CCCCCCOC(=O)c1ccccc1C(=O)OCCCCCC` the entry was “inactive”; with `c1cc2ccc3cccc4ccc(c1)c2c34`, “inactive”. Still for that read-out and setting: with `O=C(N[C@H]1CN2CCC1CC2)c1cc2ccoc2cn1` the entry was “inactive”.

Take `O=S(=O)(O)C(F)(F)C(F)(F)C(F)(F)C(F)(F)F`: the call was inactive. Turning to `O=C(O)C(F)(F)C(F)(F)C(F)(F)C(F)(F)C(F)(F)C(F)(F)C(F)(F)C(F)(F)F`, the molecule was classed as inactive.

In the case of `CCC(C)c1cc([N+](=O)[O-])cc([N+](=O)[O-])c1O` (stereo not given), the result was inactive.
